This is a sample that favours compounds with a hit; in the whole collection about 1.2% have one here.
AF4-AF9 inh: inhibitors of AF4 peptide binding to AF9, primary screen, biochemical, AlphaScreen, biotin-AF4 peptide, FLAG-AF9, single point; Protein AF-9 (Homo sapiens), P42568; inhibition, % at 10 µM; hit rate 0.47% among 350,000;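 active = every replicate reaching a set inhibition limit, whatever the replicate mean, cut at about 25% in these data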;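 note: 0% = plate neutral control median and 100% = total signal loss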
RAD54 inh: inhibitors of human RAD54 branch migration, primary screen, biochemical, fluorescence, single point | DNA repair and recombination protein RAD54-like (Homo sapiens), Q92698 | RAD54 Holliday junction branch migration, FAM/BHQ fluorescence | inhibition, % at 10.4 µM | hit rate 0.14% among 360,000 | AID 602329, 2012;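 active = mean normalized replicate activity at least 40 and at least half of replicates scoring 40 or more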;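 note: 0% = median of neutral control wells and 100% = median of positive control wells; inhibitors cause a drop in the FAM fluorescence signal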
CASP6 VEID inh: human caspase-6 inhibitors, primary screen, biochemical, VEID-R110 fluorescence, single point, set 2; purified caspase-6, Z-VEID-R110 cleavage fluorescence; inhibition, % at 12.5 µM; hit rate 0.53% among 350,000; AID 686996, 2013;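 active = mean inhibition across replicates at least about 35%, with every replicate also reaching that limit, limit read from the data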;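 note: 0% = median of neutral control wells and 100% = no fluorescence left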
RAD52 anneal inh: RAD52 DNA annealing inhibitors, primary screen, biochemical, FRET, single point, set 2 | recombinant RAD52 DNA annealing, FRET fluorescence | inhibition, % at 18.7 µM | hit rate 0.46% among 360,000;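 active = every replicate showing at least 50% inhibition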
Target sequence (P43351 whole entry, looked up): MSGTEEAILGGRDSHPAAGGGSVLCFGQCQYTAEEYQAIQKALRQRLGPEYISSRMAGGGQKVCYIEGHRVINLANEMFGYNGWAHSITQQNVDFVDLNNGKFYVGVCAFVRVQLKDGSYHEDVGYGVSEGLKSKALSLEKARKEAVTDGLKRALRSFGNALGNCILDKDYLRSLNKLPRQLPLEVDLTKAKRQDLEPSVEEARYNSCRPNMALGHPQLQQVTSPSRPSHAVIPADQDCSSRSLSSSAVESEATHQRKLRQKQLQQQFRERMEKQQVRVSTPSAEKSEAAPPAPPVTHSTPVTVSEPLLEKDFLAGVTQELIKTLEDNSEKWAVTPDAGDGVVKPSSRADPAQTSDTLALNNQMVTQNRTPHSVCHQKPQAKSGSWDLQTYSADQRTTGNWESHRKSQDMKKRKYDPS
N-glyco inh: increase of ERlucT glycosylation luciferase signal, primary screen, N-linked glycosylation inhibitor project, D54 ERlucT cells, luminescence, set 2; D54 ERlucT glycosylation luciferase reporter, 24 h; percent of 100 nM tunicamycin response; reporter increase, % at 12.5 µM; hit rate 0.23% among 360,000;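 active = mean luciferase reporter signal, scaled so untreated is 0 and the glycosylation-blocking control 100, at or above a set limit in every replicate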;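 note: luciferase carries N-glycosylation sites so blocking glycosylation raises the light; 0% = median of neutral control wells and 100% = median of 100 nM tunicamycin wells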
The depositor's hits bear a star; i = inactive; ? = inconclusive; nt = no result given; ! = not confirmed by another sample.

SMILES	AF4-AF9 inh	RAD54 inh	CASP6 VEID inh	RAD52 anneal inh	N-glyco inh
CCCNC(=O)[C@H]1[C@H](CO)[C@H]2Cn3c(ccc(-c4ccccc4F)c3=O)[C@H]2N1C(=O)CC	-3.1	-37.6	1.8	5.6	nt
C[C@H](CO)N1C[C@H](C)[C@@H](CN(C)Cc2ccc(-c3ccccc3)cc2)OCc2ccccc2-c2c(n(C)c3ccccc23)C1=O	2.8	nt	-0.3	80.1*	nt
CCCCCC[N+](C)(C)CCSSCC[N+](C)(C)CCCCCC	-7.8	1.4	-12.4	-3.8	0.2
CCCNC(=O)N1CC2(CCN(Cc3cccc(OC)c3)CC2)c2c([nH]c3cc(OC)ccc23)[C@H]1CO	8.7	nt	nt	nt	nt
O=C(O)c1ccc(-n2cccc2/C=C2/NC(=O)N(c3ccccc3)C2=O)cc1	-2.3	nt	69.5*	-16.3	1.5
C[C@H](CO)N1C[C@H](C)[C@H](CN(C)C(=O)CN(C)C)Oc2cc(C#Cc3ccccc3)ccc2S1(=O)=O	16.3	7.6	-1.1	59.6*	nt
Cc1c(NS(=O)(=O)c2cc(C(=O)NCCN(C)C)ccc2Cl)c(=O)n(-c2ccccc2)n1C	-1.3	-5.7	42.3*	6.9	1.2
O=C(Nc1cccc(F)c1)N1C[C@@H]2N[C@H](C1)C2c1ccc(-c2ccccc2F)cc1 (some centres undefined)	-1.1	nt	1.2	63.6*!	nt
Cc1ccc(C(=O)CSc2nn3c(=O)c(C(C)(C)C)nnc3s2)cc1	nt	5.1	nt	nt	?
C[C@@H]1CCCCO[C@@H](CN(C)CC2CCCCC2)[C@H](C)CN([C@H](C)CO)C(=O)c2cc(NC(=O)c3ccccc3)ccc2O1	27.0*	-0.7	1.1	12.8	nt
COc1cccc(NC(=O)Nc2ccc3c(c2)C(=O)N(C)C[C@@H](OC)[C@H](C)CN[C@@H](C)CO3)c1	12.7	10.6	-2.2	54.1*	nt
COc1ccc(C#Cc2ccc3c(c2)[C@H]2[C@H](CCN2C(=O)c2ccccn2)[C@@H](CO)N3)cc1	26.1*	nt	2.2	19.0	nt
O=C(NC[C@@H]1CC[C@H]2[C@H](CN2Cc2cc(-c3ccccc3)on2)O1)c1ccc2c(c1)OCO2	-3.6	nt	nt	nt	nt
COc1ccc(NC(=O)N(C)C[C@H]2Oc3ccc(NC(=O)Nc4ccccc4)cc3C(=O)N([C@@H](C)CO)C[C@@H]2C)cc1	-0.4	12.4	-0.4	-10.3	nt
CCOC(=O)Cc1csc(/N=C/c2c(O)n(-c3ccc(C)c(C)c3)c(=O)c3ccccc23)n1	nt	nt	nt	nt	71.5*
CCS(=O)(=O)c1nc(S(=O)(=O)c2ccc(Cl)cc2)c(N2CCOCC2)s1	-4.5	7.7	37.7*	-0.9	-3.8
O=C(O)c1cc(-c2ccc(/C=C3\NC(=O)N(c4ccc(Cl)cc4)C3=O)o2)ccc1Cl	2.7	nt	39.5*	-117.5	-0.7
O=C(Cc1cccnc1)N[C@H]1CC[C@@H](CCn2cc(Cc3ccccc3)nn2)O[C@H]1CO	-1.1	4.0	-3.1	-4.1	nt
CCCNC(=O)N1CC2(C1)CN(Cc1cccc(OC)c1)[C@H](CO)c1[nH]c3cc(OC)ccc3c12	1.0	nt	2.9	-45.9	nt
CC1CCN(C(=O)COC(=O)/C=C/c2ccco2)CC1	-1.5	-11.7	48.8*	-26.1	-3.9
CN(C)C(=O)c1cccc(-c2ccc([C@@H]3[C@H]4CN(C(=O)CC5CC5)CC(=O)N4[C@H]3CO)cc2)c1	-1.7	nt	-0.8	5.8	nt
CCOc1nc(N=C(N)N)nc2c(C)cccc12	nt	59.8*	nt	nt	17.2
COc1cccc(-c2ccc(C3[C@@H]4CN(S(=O)(=O)c5ccccc5)C[C@H]3N4)cc2)c1 (some centres undefined)	3.3	nt	-0.6	46.7	nt
CCCN1[C@@H]2c3ccc(-c4cccnc4)c(=O)n3C[C@H]1[C@H](CO)[C@H]2C(=O)NC1CCCC1	-1.2	nt	nt	-15.4	nt
C(=N\Nc1nc2ccccc2[nH]1)/c1ccccc1	6.5	3.0	0.2	0.6	-3.0
SMILES	AF4-AF9 inh	RAD54 inh	CASP6 VEID inh	RAD52 anneal inh	N-glyco inh
COc1cccc(NC(=O)Cn2c(=O)n(C)c(=O)c3sc4c(c32)COC(C)(C)C4)c1	11.6	-3.7	43.9*	-10.2	1.5
CCCN(C)C[C@@H]1Oc2cc(-c3cccc(C#N)c3)ccc2S(=O)(=O)N([C@H](C)CO)C[C@@H]1C	1.1	-1.9	-1.5	10.8	nt
COc1ccc2c(c1)c(=O)oc1c(C)c(OC(C)C(=O)N[C@@H](Cc3c[nH]c4ccc(O)cc34)C(=O)O)ccc12 (some centres undefined)	4.1	6.9	38.9*	27.8	0.7
C[C@@H]1CN([C@H](C)CO)S(=O)(=O)c2ccc(C#Cc3ccccc3)cc2O[C@@H]1CN(C)C(=O)CN(C)C	20.3	16.6	-5.1	67.8*	-0.6
COc1cccc(NC(=O)Nc2ccc3c(c2)C(=O)N(C)C[C@H](OC)[C@H](C)CN[C@@H](C)CO3)c1	7.9	3.7	-1.8	41.3	nt
COCC(=O)N1C[C@H](C)[C@@H](OC)CN(C)C(=O)c2ccc(NC(=O)c3ccc(F)cc3)cc2OC[C@@H]1C	0.4	nt	0.9	-7.5	nt
C/C=C/c1ccc2c(c1)O[C@H](CN(C)Cc1ccc(F)cc1)[C@H](C)CN([C@H](C)CO)S2(=O)=O	18.2	1.5	-0.7	2.5	nt
Cc1nnc(NC(=O)CSc2ccc(-c3ccco3)nn2)s1	-3.5	nt	35.4*	-15.7	-0.1
COc1cccc(NC(=O)Nc2ccc3c(c2)C(=O)N(C)C[C@H](OC)[C@H](C)CN(C)[C@H](C)CO3)c1	11.0	-0.1	0.0	88.5*	nt
C[C@@H]1CN([C@@H](C)CO)C(=O)c2cc(NS(C)(=O)=O)ccc2O[C@@H](C)CCCCO[C@H]1CN(C)S(=O)(=O)c1ccc(Cl)cc1	-0.2	-6.9	-0.8	-20.4	nt
O=C(C[C@H]1C[C@@H]2c3cc(NC(=O)C4CCC4)ccc3O[C@@H]2[C@H](CO)O1)NCC(F)(F)F	0.2	1.0	-1.4	-4.2	nt
CC1=NN(c2ccc(S(=O)(=O)O)cc2Cl)C(=O)C1	-1.9	nt	47.0*	-0.7	0.2
Cc1ccc(CNC(=O)Cc2csc(Nc3nc(=S)[nH]c4ccccc34)n2)cc1	6.4	nt	41.0*	-9.6	nt
COc1cccc(S(=O)(=O)N2C[C@@H]3N[C@H](C2)C3c2ccc(/C=C/c3ccccc3)cc2)c1 (some centres undefined)	-2.0	nt	2.3	58.5*!	nt
O=C(Nc1nnc(COc2ccc(Br)cc2)s1)c1ccco1	-2.0	-5.5	-0.4	-11.1	1.2
COc1ccc(NC(=O)c2ccc(NC(=O)c3ccncc3)cc2)cc1	31.4*	-4.6	-0.4	-5.2	-0.9

Source: PubChem BioAssay (Broad Institute)
